Only some compounds are listed: those with a hit (about 9.3% of all), similar ones and a draw of the others.
Vaccinia mCherry: vaccinia inhibition (mCherry reporter). Vaccinia virus mCherry reporter infection, fluorescence. 310,000 tested, 0.63% active. Potency, µM (highest dose often 36.5 µM), for the others: at the highest dose activity change, negative = inhibition, actives largely listed as inhibitors; calls by dose curve; tested in A549 cells; further: potency means the concentration at half of the fitted maximal effect; on the % scale 0 is the no-effect control and ±100 the full control effect; nearly all actives have a fitted effect of over 35% in size
Sm TGR block: S. mansoni TGR enzyme inhibition; Potency, µM (top dose mostly 114 µM), for the others: top-dose activity change, negative = inhibition, most hits filed as inhibitors; 360,000 tested, 3% active; purified TGR, DTNB reduction, TNB absorbance 405 nm; further: potency means the concentration at half of the fitted maximal effect; on the % scale 0 is the no-effect control and ±100 the full control effect; nearly all actives have a fitted effect of over 60% in size
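Kinetic colorimetric format: TGR-catalysed, NADPH-driven DTNB reduction monitored via TNB absorbance. Enzyme dispensed at 20 nM; compound exposure 15 min at room temperature before reaction start.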
HCV inh: inhibitors of hepatitis C virus infection. Potency, µM (top dose mostly 41.8 µM), inactives show top-dose activity change, negative = inhibition, most hits filed as inhibitors. 340,000 tested, 3.4% active. Huh7.5.1 HCVcc-Cre infection, luciferase reporter, 44 h; further: potency means the concentration at half of the fitted maximal effect; on the % scale 0 is the no-effect control and ±100 the full control effect
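Luciferase read-out (15 sec integration) after a 15 min room-temperature substrate step quantifies HCVcc-Cre infection. Cells, 1,000 per well, had compound added 4 h post-plating, then virus at ~0.5 moi, and were cultured 44 h.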
HCMV antiviral: human cytomegalovirus inhibition; HFF cells, HCMV-luciferase reporter, 72 h; stronger effect = lower value; activity change, negative = inhibition, % at 57.5 µM; 410,000 tested, 4.5% active; in the data active means activity change below about -60%; inconclusive means no clear call, values can overlap the other calls; inactive means above about -39%; further: on the % scale 0 is the no-effect control and ±100 the full control effect
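Steps: HFFs plated, 16 h 37C; compounds added; HCMV-luciferase added to MOI 1 PFU/cell; 72 h 37C; OneGlo reagent, 5 min room temperature; luminescence read, normalized to controls.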
FMDV inh: foot and mouth disease virus antiviral activity; FMDV antiviral cell-based qHTS; Potency, µM (series often up to 57.9 µM), for inactives: top-dose activity change, negative = inhibition, usual class: inhibitors; 410,000 tested, 1.2% active; calls by dose curve; tested in HEK293T cells; further: read-out not given here; potency means the concentration at half of the fitted maximal effect; on the % scale 0 is the no-effect control and ±100 the full control effect; nearly all actives have a fitted effect of over 45% in size
VACV Venus inh: vaccinia inhibition (Venus reporter). Potency, µM (series often up to 36.5 µM), without a hit: at the highest dose activity change, negative = inhibition, usual class: inhibitors. AID 720580. Vaccinia virus Venus reporter expression, fluorescence. 330,000 tested, 0.46% active; calls by dose curve; tested in A549 cells; further: potency means the concentration at half of the fitted maximal effect; on the % scale 0 is the no-effect control and ±100 the full control effect; nearly all actives have a fitted effect of over 30% in size
HCV confirm: HCV inhibition, cherry-pick confirmation | shares compounds with HCV inh | HCVcc-Cre infectious virus cell assay, luciferase, inhibition | Potency, µM (titrated, usually from 41.8 µM), for the others: at the top dose activity, negative = inhibition, usual class: inhibitors | 640 tested, 78% active | AID 720575; further: potency means the concentration at half of the fitted maximal effect; nearly all actives have a fitted effect of over 80% in size
HCV cytotox: counter-screen for HCV inhibitors: host cell cytotoxicity; 640 tested, 22% active; shares compounds with HCV inh; HCV host cell line cytotoxicity counterscreen; Potency, µM (series often up to 41.8 µM), inactives show top-dose activity change, negative = cytotoxicity, most hits filed as inhibitors; AID 720576;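 further: potency means the concentration at half of the fitted maximal effect; 44 h compound exposure; on the % scale 0 is the no-effect control and ±100 the full control effect; nearly all actives have a fitted effect of over 55% in size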
* hit, by the source's call; i = inactive; ? = inconclusive; nt = not tested or not shown; [ ] = dose if it differs, or a comment. Unless noted, the call rests on the fitted dose curve; in most records, active means well fitted curve in the direction sought with a large enough effect; inconclusive means small, poorly fitted or top-dose-only effect, or another doubt; inactive means no such curve, though single readings can be large; an effect the other way counts as inactive or inconclusive.

SMILES	Vaccinia mCherry	Sm TGR block	HCV inh	HCMV antiviral	FMDV inh	VACV Venus inh	HCV confirm	HCV cytotox
O=C(OCc1ccc(F)cc1)c1ccc2c(c1)-c1ccccc1C2=O	nt	-14%	-29%	-2	44%	-19%	nt	nt
COc1ccc(C(=O)c2ccc(N(C)C)cc2)c2ccccc12	?	-8%	?	-77*	nt	?	-22%	-19%
Cc1ccc(C(=O)N2CCCCC2C(=O)O)o1 (stereo not drawn)	-8%	-12%	7%	-38	-12%	3%	nt	nt
COc1cc(-c2nnc(SCc3ccccc3Cl)o2)cc(OC)c1OC	i	8%	?	14	-18%	-7%	nt	nt
COC(=O)c1ccc(NC(=O)c2ccc3c(c2)NC(=O)C2CCCN32)cc1 (stereo not drawn)	nt	-21%	-3%	nt	nt	nt	nt	nt
O=C(Nc1ccc(-c2noc(COc3ccccc3Cl)n2)cc1)c1ccco1	nt	-4%	?	-32	3%	-29%	7µM*	-27%
O=C(NC(Nc1nc2ccc([N+](=O)[O-])cc2s1)(C(F)(F)F)C(F)(F)F)c1cccnc1	nt	-14%	4.5µM*	-102*	2.8µM*	nt	2.5µM*	7µM*
CC1CCCCN1CCNc1nc(=S)[nH]c2ccccc12 (stereo not drawn)	i	?	3.5µM*	94	17%	-10%	-6%	-21%
c1ccc2c(c1)CCN(c1ncnc3c1[nH]c1ccccc13)C2	nt	0%	2.5µM*	-66*	11µM*	nt	2.8µM*	6.3µM*
CCCCCn1c(=O)[nH]c2cc(C(=O)NC3CCN(Cc4ccccc4)CC3)ccc2c1=O	-12%	nt	13%	-26	?	-16%	nt	nt
CN1CCN(C(=O)CNC(=O)Cc2ccc(Cl)cc2)CC1	i	-22%	22%	-4	-5%	-11%	nt	nt
N#Cc1c2ccc(O)cc2n2ccccc12	?	?	7.1µM*	?	20%	-23%	22µM*	15%
COc1ccc(OC)c(NC(=O)/C=C/c2ccc(S(=O)(=O)N3CCOCC3)cc2)c1	-15%	-1%	?	-13	-11%	-10%	11µM*	?
CN(C)/C=C/C(=O)c1ccncc1	-5%	-12%	7%	-28	3%	-10%	nt	nt
O=C(Nc1ccc(N2CCCC2)cc1)c1ccc(Br)o1	i	0%	-29%	106	nt	-4%	nt	nt
CC(Nc1nc(N2CCN(S(C)(=O)=O)CC2)nc2ccccc12)c1ccccc1 (stereo not drawn)	nt	-2%	-29%	63	-10%	nt	nt	nt
Cn1c(-c2ccsc2)c(-c2cccs2)c2cc(-c3ccc4cc[nH]c4c3)ccc21	?	-5%	1.1µM*	?	-9%	-23%	11µM*	-35%
CN(C)CCCN(C(=O)c1ccc(S(=O)(=O)N2CCc3ccccc32)cc1)c1nc2ccc(F)cc2s1	i	9%	-28%	8	-16%	-24%	nt	nt
Nc1nc(CCl)nc(N(c2ccccc2)c2ccccc2)n1	?	11µM*	0.56µM*	-98*	32µM*	-36%	1µM*	-95%
Cc1cc2c(=O)n(Cc3ccco3)c(SCC(=O)NCc3ccco3)nc2s1	-20%	0%	3.5µM*	-1	8%	-14%	2.8µM*	36%
Cc1cc(N2C(=O)CC(N3CCN(c4ccc(C(=O)c5cccs5)cc4)CC3)C2=O)no1 (stereo not drawn)	nt	?	-14%	32	-4%	-22%	nt	nt
CCCc1nc2ccc(Br)cn2c1Cc1cccc(Cl)c1	i	nt	nt	1	4%	-10%	nt	nt
Cc1c(C(=O)Nc2cccc(-c3nc4ccccc4s3)c2)oc2ccc(F)cc12	-18%	-2%	nt	36	4%	-7%	nt	nt
O=C(NCC(c1ccco1)N1CCN(c2ccccc2)CC1)OCc1ccccc1 (stereo not drawn)	-10%	-4%	-6%	9	-15%	-3%	nt	nt
Cc1ccc2c(c1)-c1cc(C)ccc1C2=O	-2%	nt	?	9	5%	-4%	22µM*	10%
SMILES	Vaccinia mCherry	Sm TGR block	HCV inh	HCMV antiviral	FMDV inh	VACV Venus inh	HCV confirm	HCV cytotox
COc1ccc(Nc2nc(NC(C)(C)C)nc(N3CCOCC3)n2)c(OC)c1	nt	nt	7.1µM*	-61*	0%	nt	7µM*	16%
COc1cc2ccccc2cc1C(=O)Nc1ccccc1N1CCCC1	-27%	12%	?	0	-13%	-6%	14µM*	-84%
Cc1ccc2c(c1)c1c(n2CC(O)CNC2CCCCC2)CCCC1 (stereo not drawn)	?	3%	4.5µM*	-105*	-27%	?	13µM*	-97%
Cc1ccc(/C=N/Nc2nc(N3CCCCC3)nc(N3CCCCC3)n2)o1	-3%	-2%	?	-36	-18%	-7%	nt	nt
COc1ccccc1NC(=O)C(C)OC(=O)c1cc2ccccc2[nH]1 (stereo not drawn)	nt	-4%	?	5	?	nt	7.9µM*	18µM*
CSC1=NCCN1S(=O)(=O)c1ccccc1	i	5%	18%	18	3%	-6%	nt	nt
CC(OC(=O)c1ccc(NC(=O)CC#N)cc1)C(=O)NC(c1ccccc1)c1ccccc1 (stereo not drawn)	-8%	nt	8%	-30	-3%	4%	nt	nt
COc1ccc2c(c1OC)C(=O)N1C2SC[C@H]1C(=O)NC1CC1 (stereo partly drawn)	-4%	-8%	1µM*	50	-11%	0%	-10%	5%
Cc1nc2ccccc2n1Cc1ccc(Br)cc1	i	nt	2.5µM*	?	?	0%	2µM*	2µM*
CCn1c(=O)n(CC)c2cc(N3CCCC3)c(NC(=O)c3cc(Cl)ccc3OC)cc21	-5%	-23%	4µM*	-20	-29%	-3%	16µM*	?
O=C(c1ccc2c(=O)n(Cc3ccc(Cl)cc3)c(=S)[nH]c2c1)N1CCCC1	nt	-7%	13%	29	-18%	nt	nt	nt
O=C(c1cc(COc2ccc3ncccc3c2)on1)N1CCC[C@H]1CO	-11%	4%	?	?	-11%	-17%	7.9µM*	14µM*
COc1ccc(-c2ccccc2)cc1NC(=O)c1cccs1	?	1%	7.9µM*	-2	-17%	-15%	20µM*	17%

Bioassay records: PubChem BioAssay, National Center for Advancing Translational Sciences (NCATS)
